From PubChem BioAssay AID720575 (National Center for Advancing Translational Sciences (NCATS), 2013)
The list shows a part of the results. Inconclusive results are not listed. Calls of active or inactive are those of the source. Calls come from the whole dose curve; as a rule, active = well fitted inhibition curve with a large enough effect; inconclusive = small, poorly fitted or top-dose-only effect; inactive = no such curve, though single readings can be large or run the other way.

Experiment: qHTS Assay for Inhibitors of Hepatitis C Virus (HCV): Confirmation Assay for Cherry-picked Compounds
Details: HCVcc-Cre infectious virus cell assay, luciferase, inhibition
From the text: Hepatitis C virus (HCV) infects about 200 million people in the world. Many infected people progress to chronic liver disease including cirrhosis with a risk of developing liver cancer. To date, there is no effective vaccine for hepatitis C. Current therapy based on interferon is only effective in about half of the patients and is associated with significant adverse effects. The fraction of people with HCV who can complete a successful treatment is estimated to be no more than 10 percent. Recent development of direct-acting antivirals against HCV, such as protease and polymerase inhibitors, is promising but still requires combination with peginterferon and ribavirin for maximal efficacy. In addition, these agents are associated with high rate of resistance and many have significant side effects. Due to the lack of a culture system for infectious HCV, the search for new HCV drugs has been greatly hampered. […] High-throughput screening (HTS) with an infectious HCV system would cover the complete spectrum of potentially druggable targets in all stages of HCV lifecycle, and would have more biological relevance than other cell-based assays. Moreover, targeting several key processes in the viral life cycle may not only increase antiviral efficacy; more importantly, it may also reduce the capacity of the virus to develop resistance to the compound.
The goal of this project is to identify novel HCV inhibitors as new therapies for hepatitis C, using a highly sensitive and specific assay platform based on a HCV infectious cell culture system established in the laboratory and adapted for high-throughput HCV drug screen. The data herein is the result of the confirmation assay against the cherry picked compounds. Decrease in the confirmatory assay signal, indicative of the HCV inhibition is the desired outcome for this assay.
NIH Chemical Genomics Center [NCGC]
NIH Molecular Libraries Probe Centers Network [MLPCN]
Assay Submitter (PI): Jake Liang, NIDDK
Cells were plated in a 1536-wel tissue culture grade plates at a final concentration of 1,000 cells/well (3 uL volume). The assay plate was culture for 4 h. Then 23 nL of compounds from the library collection was added to each well followed by 2.5 µL of HCVcc-Cre virus (~ 0.5 moi). The plates were further cultured for 44 hr at 37C. A volume of 4.5 uL luciferase substrates was added to each well and the plates were incubated at room temperature for 15 min. The luciferase activity was read for 15 sec using the PerkinElmenr ViewLux plate reader.
Note: nearly all actives have a fitted effect of over 80% in size.

Potency, active:
CC(C)(C)Nc1nc(-c2ccccn2)nc2ccccc12 1.99 µM
COc1ccc(Cl)cc1NC(=O)c1oc(C)nc1C 12.5 µM
CCCOc1ccc(C(=O)C(CCC(CNCC)C(=O)c2ccc(OCCC)cc2)CNCC)cc1 (stereo unspecified) 7.05 µM
Cc1ccc(C)c(NC(=S)NNC(=S)Nc2ccc(C(C)C)cc2)c1 22.3 µM
CN(C)c1nc(N)nc(CSc2nnnn2-c2cccc3ccccc23)n1 5.6 µM
CC(C)(C)c1ccc(Oc2ccc(N)cc2)cc1 2.8 µM
Cc1c(-c2cccc(Cl)c2)nc2ccccc2c1C(=O)OCC(=O)N(C)C1CCS(=O)(=O)C1 (stereo unspecified) 14.1 µM
COc1ccc(C(C(=O)NC2CCCCC2)N(C(=O)CCl)c2ccccc2Cl)cc1 (stereo unspecified) 3.15 µM
COc1ccc(OCCNC(=O)c2cc(C3CC3)nc3c2cnn3C(C)C)cc1 0.353 µM
N#C/C(=C1\CCCN1)c1nc(-c2ccccc2)cs1 14.1 µM
CCC(C(=O)OCC(=O)Nc1ccc(C(=O)Nc2ccc(OC)cc2)cc1)c1ccccc1 (stereo unspecified) 8.87 µM
COCCCn1c(SCc2cccc(OC)c2)nc2cc(OC)c(OC)cc2c1=N 14.1 µM
Cc1cc(-c2cccs2)nc(-n2cccc2)n1 9.95 µM
Cc1ccc(C)c(N2CCN(C(=O)CCCCCn3c(=S)[nH]c4ccc(N5CCOCC5)cc4c3=O)CC2)c1 2.8 µM
CCCc1nc2ccccc2c(C(=O)OCc2nnc(-c3cc(OC)c(OC)c(OC)c3)o2)c1CC 14.1 µM
COc1ccc(NC(=O)c2sc(N3CCOCC3)nc2-c2ccccc2)c(OC)c1 14.1 µM
